About 83,000 compounds went through this panel and 20% of them were active in at least one assay; those are over-represented in the sample as a whole.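 Percent growth is the endpoint: 0 to 100 indicates growth inhibition (40 means 60% inhibition), 0 means no net growth, and negative values indicate cell death.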 Values without a mark were called inactive. The source made the active and inactive calls. Rule for the calls: active = growth percent below 10; inactive = the rest.
Tested on: MCF7 breast
Assay: NCI-60 one-dose screen, 48 h (100 = growth as untreated, 0 = no growth, -100 = all killed)
Conditions: 10 µM unless noted

SMILES | growth
Cc1cc(=O)oc2cc(Oc3nc(-c4ccccc4)cn4c(-c5ccccc5)cnc34)ccc12 | 50.5%
Cc1ccc2c(n1)C[C@H](C(C)(C)O)CC[C@H]2C | 94.6%
Nc1nc(N)c2c(n1)NC(c1cccc(Nc3ccnc4cc(C(F)(F)F)ccc34)c1)CC(c1ccc(Cl)cc1)=N2 (stereo not given) | 16.1%
C(CCCSC1=NCCN1)CCSC1=NCCN1 | 97.5%
O=S(=O)(Nc1ccc(Br)cc1)c1ccc(-c2cnc(C3CC3)o2)cc1 | 16.1%
Nc1n[nH]c2cccc(C#Cc3cccc(C(=O)Nc4ccc(Cl)c(C(F)(F)F)c4)c3)c12 | 50.2%
NC(=N\N=C/c1ccc(Cl)cc1Cl)/C(N)=N\N=C/c1ccc(Cl)cc1Cl | 87%
COc1cc(C(=O)/C=C/c2c(-c3cccs3)nc3sc(C)cn23)cc(OC)c1OC | 1.13% (active)
Nc1nc(=O)n([C@H]2CC=C(CO)O2)cc1F | 95.8%
COc1ccc(Nc2nccc(Nc3ccc4[nH]ncc4c3)n2)cc1 | 13.3%
Cc1[nH]c(C(=O)Nc2ccccc2OC2CCNC2)c(Cl)c1Cl (stereo not given) | 67.3%
CCN1CCN(CCOc2ccc(CNc3ccc4nc(CCC5CCCCC5)[nH]c4c3)cc2)CC1 | 3.86% (active)
O=C1NCCS(=O)(=O)/C1=C\C=C\c1cccc(C(F)(F)F)c1 | 18.2%
CCCCCCCCCCCCCC[n+]1ccc2c(C)c3c(c(C)c2c1)c1cc(O)ccc1n3CC | -70.3% (active)
CCCc1cc(CCC)n2nc(N)nc2n1 | 95.6%
O=S(=O)(c1ccc(NCSc2nc3ccccc3s2)cc1)c1ccc(NCSc2nc3ccccc3s2)cc1 | 97.5%
COc1cc(/C=C2\CN(S(=O)(=O)c3ccc(C)cc3)C/C(=C\c3cc(CN4CCCC4)c(O)c(OC)c3)C2=O)cc(CN2CCCC2)c1O | -25.5% (active)
Cc1cccc(CN(Nc2ccccc2)c2ccccc2)n1 | 93.3%
O=C(NS(=O)(=O)c1ccccc1)n1cc(-c2ccncc2)c(-c2cc(O)cc(Cl)c2)n1 | 102%
CCCCN(CCC#N)C(N)=O | 105%

SMILES | growth
CCOC(=O)/C(=C/c1ccc([N+](=O)[O-])cc1)C(=O)c1ccccc1 | 22.7%
N#Cc1c(-c2ccc(F)cc2)cc(-c2cccc(Cl)c2)[nH]c1=O | 54.5%
O=C(Nc1cccc(Cn2c(=O)[nH]c3ccc(Oc4ncccn4)cc3c2=O)c1)c1cccc(Cl)c1 | 40.2%
O=C1c2c(c3c4cccnc4[nH]c3c3ccc4ccccc4c23)C(=O)N1O | 20.8%
COC(=O)c1nc(-c2ccccc2)oc1S(=O)(=O)N1CCN(c2ccc(OC)cc2)CC1 | 45.4%
O=C1c2ccccc2-c2c1c1ccncc1c(=O)n2CCCn1ccnc1 | 9.35% (active)
COc1cc(-c2c(-c3ccccc3)c[nH]c2C(=O)NCCCO)c(OC)c2c1OCO2 | 110%
C=C(C)Cn1c(SCC(=O)c2cccs2)nc2sc3c(c2c1=O)CCCC3 | 46.7%
CNC1=C([N+](=O)[O-])C(c2ccc(OC)cc2)C(C#N)=C(c2ccc[nH]2)O1 (stereo not given) | 86.4%
Cn1cc(-c2nc(-c3c[nH]c4c(Cl)nccc34)cs2)c2ccccc21 | 44.7%
N/C(=N\c1nc2ccccc2s1)NC(=O)Nc1ccccc1 | 16.6%
C#Cc1ccc(NC(=O)Cc2ccc(/C=C/C(=O)c3nccn3C)cc2)cc1 | 21.5%
Cc1cc2c(C(C)C)c(O)c(O)c(/C=N/O)c2c(O)c1-c1c(C)cc2c(C(C)C)c(O)c(O)c(/C=N/O)c2c1O | 15.3%
O=C(Nc1ccc2[nH]ncc2c1)c1csc(Nc2ccccc2)n1 | 14.1%
COC(=O)c1nc(-c2ccccc2)oc1S(=O)(=O)NCC(c1ccc(Cl)cc1)N1CCCCC1 (stereo not given) | 34.7%
O=C(Nc1ccc(Oc2cccc(F)c2)c(Cl)c1)c1cnccn1 | 17.5%
COc1ccc(Nc2nc(Nc3cc(C)[nH]n3)c3cc(OC)c(OC)cc3n2)cc1 | -71.4% [20 µM] (active)
COC(=O)c1cc(-c2ccc(OC)c(OC)c2)[nH]c1N/N=C/c1c(Cl)cccc1Cl | 14.6%
CC(C)=CCC[C@](C)(O)C1CC[C@]2(C)[C@@H]1CC[C@@H]1[C@@]3(C)CC/C(=N\OCCC#N)C(C)(C)[C@@H]3CC[C@]12C (stereo not given in full) | 63.2%
N#C/C(=C\c1cccc2cnccc12)N1N=NC2C=CC=CC21 (stereo not given) | 13.6%
